# In article PMC11062922 (Nature Chemical Biology, 2023):
# Like-named read-outs stand apart in the source and are kept apart here.
# Experiments:
# Parameters in all cases: species or system human, MV4-11 + K-562 + COLO205 + SK-N-BE2 + OVCAR-8
# [1] = tested on: PIK3CA; conditions: read-out: apparent Kd, n = 1
# [2] = tested on: TESK1; conditions: read-out: apparent Kd; compound concentrations: 100 nM and 1000 nM (sheet 'Samples'), CATDS: 4.6291633424982298E-2; n = 1
# [3] = tested on: CDK1; conditions: read-out: apparent Kd, n = 1
# [4] = tested on: ADCK1; conditions: read-out: apparent Kd, n = 1
# [5] = tested on: ADRBK1; conditions: read-out: apparent Kd, n = 1
# [6] = tested on: PIM2; conditions: read-out: apparent Kd, compound concentrations: 100 nM and 1000 nM (sheet 'Samples'), n = 1
# [7] = tested on: PRKAG1; conditions: read-out: apparent Kd, n = 1
# [8] = tested on: STK3; conditions: read-out: apparent Kd; compound concentrations: 100 nM and 1000 nM (sheet 'Samples'), CATDS: 3.09457854656708E-2; n = 1
# [9] = tested on: STK16; conditions: read-out: apparent Kd; compound concentrations:100 nM and 1000 nM (sheet 'Samples'); n = 1
# [10] = tested on: CDK2; conditions: read-out: apparent Kd; compound concentrations:100 nM and 1000 nM (sheet 'Samples'); n = 1
# [11] = tested on: CDK5; conditions: read-out: apparent Kd; compound concentrations:100 nM and 1000 nM (sheet 'Samples'); n = 1
# [12] = tested on: IRAK3; conditions: read-out: apparent Kd; compound concentrations:100 nM and 1000 nM (sheet 'Samples'); n = 1
# [13] = tested on: MAPK8; conditions: read-out: apparent Kd; compound concentrations: 100 nM and 1000 nM (sheet 'Samples'), CATDS: 0.22198197498325201; n = 1
# [14] = tested on: PTK2B; conditions: read-out: apparent Kd; compound concentrations: 100 nM and 1000 nM (sheet 'Samples'), CATDS: 7.8469335656757594E-2; n = 1
# [15] = tested on: PTK2; conditions: read-out: apparent Kd; compound concentrations: 100 nM and 1000 nM (sheet 'Samples'), CATDS: 7.4046545419842305E-2; n = 1
# [16] = tested on: PIK3CG; conditions: read-out: apparent Kd, compound concentrations: 100 nM and 1000 nM (sheet 'Samples'), n = 1
# [17] = compound concentrations:100 nM and 1000 nM (sheet 'Samples')
smiles,measurement,setting,value
Cc1cc(O)cc(C)c1/C=C/c1cncc(-c2nn[nH]n2)c1.Cl [GW441806A],potency estimated from few doses,"[1]; compound concentrations: 100 nM and 1000 nM (sheet 'Samples'), CATDS: 8.3670028423682499E-2",256 nM
same,potency estimated from few doses,[2],1290 nM
Nc1c(C(=O)c2ccccc2)cnn1-c1ccc(F)cc1 [RO1151246-000],potency estimated from few doses,[3]; [17],1880 nM
Clc1ccc(-c2nn3ncccc3c2-c2ccnc(Nc3ccccc3)n2)cc1 [GW829055X],potency estimated from few doses,"[4]; compound concentrations: 100 nM and 1000 nM (sheet 'Samples'), CATDS: 3.6697893678181097E-2",1430 nM
same,potency estimated from few doses,"[5]; compound concentrations: 100 nM and 1000 nM (sheet 'Samples'), CATDS: 3.1852234097214598E-2",2080 nM
same,potency estimated from few doses,[6]; CATDS: 3.1911296970739501E-2,2070 nM
same,potency estimated from few doses,"[7]; compound concentrations: 100 nM and 1000 nM (sheet 'Samples'), CATDS: 3.7997381036159197E-2",1320 nM
same,potency estimated from few doses,[8],2270 nM
COc1ccc(Nc2nccc(N3CCC(NC(=O)Nc4cccc(OC)c4)C3)n2)cc1 (stereo not shown) [GSK1379742A],potency estimated from few doses,"[3]; compound concentrations: 100 nM and 1000 nM (sheet 'Samples'), CATDS: 0.12045824140997501",1770 nM
COc1ccc(C2=C(Nc3cccc(O)c3)C(=O)NC2=O)cc1 [SB-390766],potency estimated from few doses,[1]; [17],115 nM
same,potency estimated from few doses,[9],1590 nM
COc1cc(F)c(F)c(F)c1C(=O)c1cnc(NC2CCN(S(C)(=O)=O)CC2)nc1N [RO4600703-000],potency estimated from few doses,[3]; [17],368 nM
same,potency estimated from few doses,[10],90.2 nM
same,potency estimated from few doses,[11],138 nM
COc1ccc(C2=NC(c3ccc(Cl)cc3F)C(C(=O)Nc3ccc4[nH]ncc4c3)=C(C)N2)cn1.O=C(O)C(F)(F)F (stereo not shown) [GSK534913A],potency estimated from few doses,[5]; [17],895 nM
NS(=O)(=O)c1cccc(-c2ccc3nccc(-c4cccc(S(N)(=O)=O)c4)c3c2)c1 [GW867253X],potency estimated from few doses,"[5]; compound concentrations: 100 nM and 1000 nM (sheet 'Samples'), CATDS: 0.51630856929824398",1860 nM
NC(=O)c1cccnc1COc1cc(-c2ccc(N3CCOCC3)nc2)cc2ncccc12 [BI01125081],potency estimated from few doses,[12],577 nM
same,potency estimated from few doses,[9],1240 nM
COc1ccc(C2=C(c3cn(C)c4ccccc34)C(=O)NC2=O)cc1OC [RO3206363-000],potency estimated from few doses,"[7]; compound concentrations: 100 nM and 1000 nM (sheet 'Samples'), CATDS: 0.103334601265543",99.5 nM
COc1cc(N2CCN(C(C)C)CC2)ccc1Nc1nc(Nc2cccc(F)c2C(=O)O)c2cc[nH]c2n1 [GSK1819799A],potency estimated from few doses,[13],84.9 nM
same,potency estimated from few doses,[6]; CATDS: 4.4865682499900299E-2,1710 nM
same,potency estimated from few doses,[14],466 nM
same,potency estimated from few doses,[15],522 nM
COc1ccc(S(=O)(=O)NC2CCN(c3cc(C)nc(Nc4cccc(C#N)c4)n3)CC2)cc1.O=C(O)C(F)(F)F [GSK1653539A],potency estimated from few doses,[16]; CATDS: 0.32479738642046602,1380 nM
COc1ccc(-c2nn3ncccc3c2-c2ccnc(Nc3ccc4c(c3)OCCO4)n2)cc1 [GW827106X],potency estimated from few doses,"[1]; compound concentrations: 100 nM and 1000 nM (sheet 'Samples'), CATDS: 0.187165726463497",172 nM
same,potency estimated from few doses,[16]; CATDS: 5.53437190113686E-2,1180 nM
Fc1ccc(-c2ncn(C3CCNCC3)c2-c2ccnc(Oc3ccc4c(c3)OCO4)n2)cc1 [SB-250715],potency estimated from few doses,[4]; [17],1850 nM
same,potency estimated from few doses,[5]; [17],2150 nM
same,potency estimated from few doses,[7]; [17],1750 nM
Cl.Oc1ccc2ncnc(Nc3ccc(OCc4ccccc4)cc3)c2c1 [GI262866A],potency estimated from few doses,[9],1160 nM
COc1ccccc1-c1cc(/C=C2\C(=O)Nc3ncc(Br)cc32)cc(Br)c1O [GW442130X],potency estimated from few doses,[5]; [17],1960 nM
